Data as given in PubChem BioAssay (NCI).
About 83,000 compounds went through this panel and 20% of them were active in at least one assay; those are over-represented in the sample as a whole.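 Method: cells in 96-well plates; compound added at one concentration; 48 h incubation; percent growth measured; values under 10 scored active.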 The source made the active and inactive calls.

How the values were obtained:
Experiment in all cases: NCI-60 one-dose screen, 48 h (100 = growth as untreated, 0 = no growth, -100 = all killed)
Details in all cases: 10 µM unless noted
T-47D breast = test system: T-47D breast
BT-549 breast = test system: BT-549 breast
MDA-MB-435 melanoma = test system: MDA-MB-435 melanoma
SW-620 colon = test system: SW-620 colon
MCF7 breast = test system: MCF7 breast
HCT-116 colon = test system: HCT-116 colon
HCC-2998 colon = test system: HCC-2998 colon
KM12 colon = test system: KM12 colon

SMILES	growth (T-47D breast)	growth (BT-549 breast)	growth (MDA-MB-435 melanoma)	growth (SW-620 colon)	growth (MCF7 breast)	growth (HCT-116 colon)	growth (HCC-2998 colon)	growth (KM12 colon)
CN1CCN(Cc2ccc(NC(=O)c3cncc(C#Cc4cnc5ccc(OCCCS(C)(=O)=O)nn45)c3)cc2C(F)(F)F)CC1	16.2% (inactive)	-21.5% (active)	-22.7% (active)	1.18% (active)	-12.8% (active)	1.88% (active)	-22% (active)	-3.51% (active)
Cc1ccc(S(=O)(=O)c2nc(-c3ccc(F)cc3)oc2S(C)(=O)=O)cc1	60.8% (inactive)	43% (inactive)	77.2% (inactive)	-66.3% (active)	33.6% (inactive)	36.3% (inactive)	102% (inactive)	103% (inactive)
CC(=O)/C(N=Nc1ccc2oc(=O)ccc2c1)=C(\C)O	8.7% (active)	33.2% (inactive)	33.2% (inactive)	17.6% (inactive)	25.8% (inactive)	12.1% (inactive)	35.7% (inactive)	19% (inactive)
Oc1[nH]c2ccc(Cl)cc2c1N=Nc1nc(N=Nc2c(O)[nH]c3ccc(Cl)cc23)nc(N2CCOCC2)n1	29.3% (inactive)	-6.36% (active)	63.5% (inactive)	74.3% (inactive)	43.1% (inactive)	45.4% (inactive)	75.5% (inactive)	81.2% (inactive)
CC(=O)C1=C(C)NC(NNc2ccccc2)=NC1c1ccc([N+](=O)[O-])cc1 (stereo not drawn)	83.3% (inactive)	103% (inactive)	77% (inactive)	73.6% (inactive)	75% (inactive)	85.7% (inactive)	97% (inactive)	67.3% (inactive)
CCOP(=O)(OCC)OC[C@]12CCC(C)(C)CC1C1=CC[C@@H]3[C@@]4(C)CCCNC(C)(C)[C@@H]4CC[C@@]3(C)[C@]1(C)CC2 (stereo partly drawn)	79.2% (inactive)	104% (inactive)	90.6% (inactive)	66.3% (inactive)	35.1% (inactive)	20.4% (inactive)	26.6% (inactive)	88.7% (inactive)
CCCCCCN1C=C/C(=C\C(=O)n2ccc3ccccc32)c2ccccc21	31.1% (inactive)	65% (inactive)	84% (inactive)	79.2% (inactive)	29.2% (inactive)	48.4% (inactive)	34.6% (inactive)	67.1% (inactive)
CCN(CC)c1ccc(/C=N/NC(=O)c2ccc(S(N)(=O)=O)cc2)cc1	26% (inactive)	26.3% (inactive)	33% (inactive)	40.4% (inactive)	7.83% (active)	21.5% (inactive)	43% (inactive)	21% (inactive)
O=c1c2cc(-c3ccc(F)cc3F)ccc2n(Nc2ccccc2)c(=O)n1-c1cccc(C(F)(F)F)c1	8.44% (active)	3.91% (active)	5.62% (active)	16% (inactive)	4.02% (active)	7.14% (active)	14.7% (inactive)	11.4% (inactive)
Cc1[nH]c(C(=O)Nc2ccccc2OCc2cccc(C(=O)NCCN)c2)cc1Cl	87.1% (inactive)	104% (inactive)	20.6% (inactive)	32.4% (inactive)	11.3% (inactive)	38.2% (inactive)	109% (inactive)	86.4% (inactive)
CN1CCN(CCCCCC(=O)Nc2nc(-c3cccc(NS(=O)(=O)c4cccc5c(N(C)C)cccc45)c3)cs2)CC1	72.3% (inactive)	90.7% (inactive)	52.1% (inactive)	92.8% (inactive)	14.8% (inactive)	51.6% (inactive)	83.7% (inactive)	79.6% (inactive)
CCn1c2ccc(/C=N/N(C)S(=O)(=O)CCN(C)C)cc2c2cc(/C=N/N(C)S(=O)(=O)CCN(C)C)ccc21	88.6% (inactive)	72.4% (inactive)	62% (inactive)	30.6% (inactive)	22.1% (inactive)	14.3% (inactive)	63.4% (inactive)	81.4% (inactive)
CC(=O)OCCCCN1C=C/C(=C\C(=O)n2ccc3ccccc32)c2ccccc21	92.7% (inactive)	113% (inactive)	106% (inactive)	98.4% (inactive)	90.4% (inactive)	103% (inactive)	112% (inactive)	97.7% (inactive)
Cc1ccccc1N1CCN(C2=C(Cl)C(=O)c3ncccc3C2=O)CC1	-52.5% (active)	99.1% (inactive)	-62.9% (active)	-27.8% (active)	-29.3% (active)	-95.2% (active)	105% (inactive)	87.2% (inactive)
N#Cc1cccc(-c2cc(-c3ccc4c(c3)OCCO4)[nH]n2)c1	36.4% (inactive)	49.3% (inactive)	-24.6% (active)	27.5% (inactive)	12.2% (inactive)	23.1% (inactive)	47.3% (inactive)	36.4% (inactive)
Cc1ccc(C)c(NC2=C(Cl)C(=O)c3nc(C)ccc3C2=O)c1	-58% (active)	-5.46% (active)	-82.4% (active)	-49.2% (active)	-58.5% (active)	-74.1% (active)	17.7% (inactive)	36.7% (inactive)

SMILES	growth (T-47D breast)	growth (BT-549 breast)	growth (MDA-MB-435 melanoma)	growth (SW-620 colon)	growth (MCF7 breast)	growth (HCT-116 colon)	growth (HCC-2998 colon)	growth (KM12 colon)
CNC(=O)Nc1ccc(Nc2cc(-c3ccc(-n4cccn4)cc3)[nH]n2)c(C)c1	104% (inactive)	111% (inactive)	105% (inactive)	126% (inactive)	81.2% (inactive)	107% (inactive)	123% (inactive)	101% (inactive)
CC(C)(C)Nc1nc2c(OCCc3ccccc3)cccn2c1-c1cccc(Oc2ccccc2)c1	8.72% (active)	-11% (active)	19.9% (inactive)	23.5% (inactive)	4.96% (active)	4.13% (active)	21.3% (inactive)	14% (inactive)
O=C(Nc1ccc(N2CCOCC2)cc1)Nc1ccc2c(ccn2C(=O)c2cccc(F)c2)c1	68.9% (inactive)	71.7% (inactive)	68.3% (inactive)	74.5% (inactive)	53.2% (inactive)	24.2% (inactive)	62.4% (inactive)	74.1% (inactive)
Brc1cc(-c2cc(-c3ccc4c(c3)OC=CO4)[nH]n2)cs1	62.1% (inactive)	109% (inactive)	28.4% (inactive)	82.1% (inactive)	25.1% (inactive)	84.1% (inactive)	94.7% (inactive)	64.2% (inactive)
O=C(CCCCCCN1CC(=O)N2[C@@H](C3CC3)c3[nH]c4ccccc4c3C[C@H]2C1=O)NO	66.1% (inactive)	104% (inactive)	40.3% (inactive)	61.2% (inactive)	39.9% (inactive)	33.4% (inactive)	108% (inactive)	84.2% (inactive)
CS(=O)(=O)c1nccc(-c2c(-c3cccc(OCc4ccc(Cl)c(C(F)(F)F)c4)c3)nc3sccn23)n1	-45.6% (active)	101% (inactive)	103% (inactive)	61.2% (inactive)	-67.8% (active)	70.4% (inactive)	-50.1% (active)	37% (inactive)
O=c1c2ccccc2cc2n1CCN=C2c1ccccc1	91.7% (inactive)	116% (inactive)	104% (inactive)	96% (inactive)	94.7% (inactive)	106% (inactive)	109% (inactive)	104% (inactive)
O=C(CCCCCCN1CC(=O)N2[C@@H](c3cccs3)c3[nH]c4ccccc4c3C[C@H]2C1=O)NO	42.7% (inactive)	104% (inactive)	80.8% (inactive)	82.7% (inactive)	52.1% (inactive)	60.5% (inactive)	101% (inactive)	81.8% (inactive)
O=S(=O)(Oc1ccc(-c2cn3ccoc3n2)cc1)c1cccc(C(F)(F)F)c1	85.5% (inactive)	98.8% (inactive)	101% (inactive)	103% (inactive)	89.5% (inactive)	102% (inactive)	99.8% (inactive)	95.7% (inactive)
Cc1[nH]c(C(=O)Nc2ccccc2OCc2cccc(C(=O)NC3CCNC3)c2)c(Cl)c1Cl (stereo not drawn)	53.9% (inactive)	83.8% (inactive)	-53% (active)	-66.3% (active)	-73.9% (active)	-61.2% (active)	5.81% (active)	-1.67% (active)
O=[N+]([O-])c1ccc(NC(=S)NNC(=S)Nc2ccc(F)cc2)cc1	74.1% (inactive)	97.1% (inactive)	91% (inactive)	91.5% (inactive)	82% (inactive)	83.7% (inactive)	85.5% (inactive)	80.4% (inactive)
CCN(CC)CCOc1ccc(C(=C(c2ccccc2)C2CCCC2)c2ccc(OCCN(CC)CC)cc2)cc1	18.8% (inactive)	-18.6% (active)	-10% (active)	33.5% (inactive)	-57.3% (active)	13.3% (inactive)	-62.3% (active)	-7.22% (active)
NC(=S)n1c(=O)n(-c2cccc(C(F)(F)F)c2)c(=O)c2cc(-c3ccc(F)cc3F)ccc21	-12.9% (active)	-7.8% (active)	2.32% (active)	15% (inactive)	1.71% (active)	3.05% (active)	20.1% (inactive)	6.48% (active)
C#C[C@]1(O)CC[C@H]2[C@@H]3CC=C4c5sc(Nc6cc(Cl)ccc6OC)nc5CC[C@]4(C)[C@H]3CC[C@@]21C	31.2% (inactive)	3.68% (active)	-0.171% (active)	-20.7% (active)	-15.1% (active)	7.63% (active)	54.3% (inactive)	31.9% (inactive)
CN1CCN(Cc2ccc(NC(=O)c3cncc(C#Cc4cnc5ccc(N)nn45)c3)cc2C(F)(F)F)CC1	60.5% (inactive)	38.7% (inactive)	40.5% (inactive)	0.667% (active)	-19.7% (active)	1.19% (active)	20.7% (inactive)	3.48% (active)
